# Experimental data as given in PubChem BioAssay (NCI).
# Compounds without any hit were thinned out: in the full panel of roughly 83,000, 20% have a hit.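 Interpretation: 100, growth as untreated; towards 0, rising growth inhibition; 0, no net growth; 0 to -100, cell death. Compounds scoring below 10 were considered active.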 Activity calls are given as the source filed them.
# Tested on: HL-60(TB) leukemia
# Experiment: NCI-60 one-dose screen, 48 h (100 = growth as untreated, 0 = no growth, -100 = all killed)
# Conditions: 10 µM unless noted
row,Compound,growth
1,Cc1ccc(-c2nc(N3CCN(C(=O)c4ccc(OC(F)(F)F)cc4)CC3)c3ccccc3n2)cc1,97.5% (inactive)
2,CC/C(=C(/c1ccc(Cl)cc1)c1ccc(OCCN(CC)CC)cc1)c1ccc(OC)cc1,33.3% (inactive)
3,COc1cc(-c2cnc3nonc3n2)c(OC)c2c1OCO2,88.8% (inactive)
4,N#C/C(=C\C=C\c1ccc(-c2cc(Cl)ccc2Cl)o1)c1nc2ccccc2s1,97.7% (inactive)
5,Oc1ccccc1/C=N\NC(=S)Nc1ccc(F)cc1,-10.3% (active)
6,CC/C(=C\c1ccc(N(C)C)cc1)c1ccncc1,29.5% (inactive)
7,Cc1[nH]c2ccccc2c1/C=N/Nc1ncnc2sc3c(c12)CCN(CC(=O)OC(C)(C)C)C3,12.5% (inactive)
8,Cc1ccccc1C1N=C2Oc3ccccc3C=C2C(=O)N1 (stereo unspecified),2.2% (active)
9,C=C1C(=O)O[C@H]2[C@H]1CC/C(COC(=O)/C=C\C(=O)O)=C\CC[C@@]1(C)O[C@@H]21,105% (inactive)
10,COc1ccc2c(c1)c(-c1nn3cc(-c4cccs4)nc3s1)cn2C,82.7% (inactive)
11,CC(C)[O-].CC(C)[O-].CN(CCN(C)Cc1cc(F)cc(F)c1[O-])Cc1cc(F)cc(F)c1[O-].[Ti+4],5.88% (active)
12,C=C(C)[C@@H]1CC[C@]2(C(=O)NC(COC(=O)C(Cl)Cl)(COC(=O)C(Cl)Cl)COC(=O)C(Cl)Cl)CC[C@]3(C)[C@H](CC[C@@H]4[C@@]5(C)CC[C@H](OC(C)=O)C(C)(C)[C@@H]5CC[C@]43C)[C@@H]12,16.7% (inactive)
13,COc1ccc(-n2nnnc2-c2cn[nH]c2C(F)(F)F)cc1,98.3% (inactive)
14,COc1cc2ncnc(Nc3ccc(C(=O)/C=C/c4ccc(C(F)(F)F)cc4F)cc3)c2cc1OC,85.9% (inactive)
15,CC(CCN1CCN(CCC(C)CC(C)(C)C)C1CC(C)CC(C)(C)C)CC(C)(C)C (stereo unspecified),97.8% (inactive)
16,CC(=O)N(C)c1ccc([N+](=O)[O-])cc1,72.8% (inactive)
17,CC(=O)OCCOc1cc(Cl)c(Cl)cc1Cl,77.3% (inactive)
18,COc1cc(/C=C/c2cc(/C=C/c3ccc(O)c(OC)c3)[nH]c(=O)n2)ccc1O,61.3% (inactive)

row,Compound,growth
1,Cc1ccc(NC(=O)C2CCC(CN3CCN(C)CC3)CC2)cc1Nc1nccc(-c2cccnc2)n1 (stereo unspecified),110% (inactive)
2,C=C(C)[C@@H]1CC[C@]2(C(=O)N3CCN(C)CC3)CC[C@]3(C)[C@H](CC[C@@H]4[C@@](C)(CCC(=O)O)[C@H](C(=C)C)CC[C@]43C)[C@@H]12,82.5% (inactive)
3,CCOC(=O)C1=C(Nc2ccc(OC)cc2)C(N)=NC1=N,3.35% (active)
4,COc1ccc2c(c1)c(-c1nc(-c3c[nH]c4ncccc34)cs1)cn2CCN,41.2% (inactive)
5,Cn1cc(C(=O)c2nc(-c3c[nH]c4ccc(F)cc34)no2)c2cc(F)ccc21,70.5% (inactive)
6,CCN(CC)c1ccc(/C=C2\Oc3ccc(O)c(I)c3C2=O)cc1,18.5% (inactive)
7,CC(C)(C)OC(=O)c1ccc(NCc2cc(O)ccc2O)cc1,-39.3% (active)
8,CC[C@H](Nc1nc(N)nc(C)c1C#N)c1nc2cccc(NCc3ccc(C(=O)NO)cc3)c2c(=O)n1-c1ccccc1,2.45% (active)
9,Cn1c(=O)c2[nH]c(SC/C(=N/O)c3ccc(Br)cc3)nc2n(C)c1=O,99.5% (inactive)
10,O=Cc1nc2ccccc2[nH]1,98% (inactive)
11,O=[N+]([O-])c1ccc(-c2cc3c(Nc4ccc(Cl)c(C(F)(F)F)c4)ncnc3s2)cc1,-41.3% (active)
12,Cc1cn([C@]2(CF)O[C@H](CO)C2C)c(=O)[nH]c1=O (stereo partly specified),105% (inactive)
13,COc1ccc(Cc2nnc(Nc3nc4ccccc4s3)s2)cc1,-32.7% (active)
14,CN(CC(=O)N(Cc1ccc(C2CCCCC2)cc1)c1ccc(C(=O)NO)cc1)S(=O)(=O)c1c(F)c(F)c(F)c(F)c1F,43.6% (inactive)
15,O=S(=O)(Nc1cc(F)cc(F)c1)c1ccc(-c2cnc(C3CC3)o2)cc1,9.05% (active)
16,Oc1c(Br)c(Br)c(O)c(Br)c1Br,94.3% (inactive)
17,Cc1ccc(S(=O)(=O)OC[C@@]2(C)CC[C@]3(C)CC[C@]4(C)C(=C3C2)C=C[C@@H]2[C@@]3(C)CCCNC(C)(C)[C@@H]3CC[C@]24C)cc1,-58.4% (active)
18,Cc1cc2cc3c(=O)[nH]c(=O)cc-3n(CC(O)C(O)C(O)CO)c2cc1C (stereo unspecified),102% (inactive)
